# Sampled rows, rich in hits. Any-hit rate of the full collection: about 4.5%.
# 697 NFkB inh: lowers PMA/ionomycin-induced NF-kB signal in 697 B cells. 697 B-cell NF-kB luciferase reporter, 16 h. inhibition, % at 4 µM. 0.33% of 330,000 active; in the data active = inhibition above about 35%
# Mdm2-MdmX inh: human Mdm2/MdmX binding inhibition; O15151+Q00987; SaOS-2 split-luciferase Mdm2/MdmX complementation, luminescence; AID 485346; inhibition, % at 8 µM; 3% of 330,000 active;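 active = inhibition of at least 50% at 8 µM in the primary screen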
# CSC inhib: cancer stem cell inhibition; cancer stem cell-like cells viability, luminescence; inhibition, % at 7.5 µM; 1.1% of 300,000 active; AID 2717; in the data active = inhibition above about 75%; inconclusive = no clear call, values can overlap the other calls; tested in HMLE shEcad cells
# Gli-Sufu block: Gli-Sufu pathway antagonism. AID 588413. 0.74% of 340,000 active. Sufu-KO-LIGHT fibroblasts, Gli luciferase reporter luminescence. inhibition, % at 5 µM;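 active = inhibition above about 55%, limit read from the data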;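 note: 0% = DMSO-treated cells and 100% = wells with medium but no cells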
# aSyn UTR inh: MLPCN primary screen, SNCA 5' untranslated region; alpha-synuclein 5'UTR reporter, inhibitor activity; inhibition, % (tested at 7.5 µM); 0.82% of 300,000 active; AID 1813; in the data active = inhibition above about 60%; inconclusive = no clear call, values can overlap the other calls;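 note: H4 neuroglioblastoma cells stably carrying SNCA 5'UTR luciferase fusion; 0% = DMSO wells and 100% = positive control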
# Jurkat NFkB inh: lowers PMA/ionomycin-induced NF-kB signal in Jurkat cells | PMA/ionomycin-induced NF-kB luciferase reporter, luminescence | inhibition, % at 4 µM | 0.53% of 330,000 active | AID 435003; in the data active = inhibition above about 50%
# Starred values were filed as active, the others as inactive; ? = inconclusive; · = no result shown.
SMILES,697 NFkB inh,Mdm2-MdmX inh,CSC inhib,Gli-Sufu block,aSyn UTR inh,Jurkat NFkB inh
O=C(Nc1cccc(-c2csc(Nc3ccccc3)n2)c1)c1ccccc1,-94,-8,100*,-68,-142,-57
CCC1CCCCN1C(=S)NC1CCCCC1 (stereo not drawn),7,-35,-9,6,-24,4
CC1(C)CN(c2ccccc2)N(C(=O)c2ccc(F)cc2)C1=O,13,-3,92*,8,26,14
O=C(CCCN1C(=O)/C(=C/c2ccccc2)SC1=S)NCCCn1ccnc1,-18,22,90*,7,23,2
CCCNC(=O)CCn1nc(-c2ccc(Cl)cc2)c2ccccc2c1=O,-25,7,6,5,82*,-11
N#CC1=C(N)Oc2cc(N)ccc2C1c1cccc(Br)c1 (stereo not drawn),-65,42,82*,37,119*,49
Cc1cc(C)nc(SCC(=O)NC(=O)c2ccccc2O)n1,4,26,5,3,·,1
C/C(=N\Nc1nc2ccccc2s1)c1ccc(Br)s1,-37,10,84*,19,-56,-3
C=CCNCCCOc1ccc(Cl)cc1C(C)(C)C,4,27,104*,17,25,6
Cc1ccccc1C(c1ccccc1Cl)N(C)C (stereo not drawn),·,·,·,6,·,·
Cn1cccc1C(=O)C(=O)Nc1ccc(Cl)cc1,-162,-82,-3,-85,-119,-112
CCCCCNCC(=O)Nc1cccc(C(=O)Nc2cccc(C(F)(F)F)c2)c1,8,39,93*,8,-8,-8
COc1ccc2sc(-c3ccc(N(C)C)cc3)c(C#CCCO)c2c1,-43,47,122*,7,·,-34
Cc1ccn2c(NC3CCCC3)c(-c3ccncc3)nc2c1,12,-26,-8,8,-13,5
C=CCn1c(SCC(=O)c2[nH]c(C)c(C(=O)OCC)c2C)nc2scc(-c3ccc(OC)c(OC)c3)c2c1=O,·,·,93*,16,?,·
Cc1cc([N+](=O)[O-])c2c(c1C)C1C=CCC1C(c1ccccn1)N2 (stereo not drawn),-30,-6,7,·,-41,-10
COc1ccc(CNc2nc3ccccc3s2)cc1OC,-67,-1,-26,-30,-141,-33
Cc1ccc(C(=O)NCCc2ccccc2)cc1,-92,49,-11,13,71*,-36
COc1ccc(CC(C(=O)Nc2cccc(F)c2)c2nn[nH]n2)c(OC)c1 (stereo not drawn),-10,7,-14,-4,-16,-29
CCCCC(=O)NC(c1cccc([N+](=O)[O-])c1)c1ccc2cccnc2c1O (stereo not drawn),·,·,·,62*,·,·
C/C(=N\NC(=O)c1n[nH]c2c1CCC2)c1cccs1,0,49,25,-44,107*,30
Cc1ccc(C(=O)Nc2ncc(Cc3ccccc3)s2)o1,-17,-104,97*,-69,-18,-97
COc1cc(OC)cc(-c2nc3ccccc3s2)c1,-72,-90,5,-23,-286,-106
CC1(C)CCC[C@]2(C)[C@H]3CC(=O)O[C@]3(C)CC[C@@H]12,-2,-6,69,3,27,-8
CCCc1nc2c(=O)n(C)c(=O)nc-2n(C)n1,·,·,·,59*,·,·
SMILES,697 NFkB inh,Mdm2-MdmX inh,CSC inhib,Gli-Sufu block,aSyn UTR inh,Jurkat NFkB inh
COc1nc(N(C#N)CC(N)=O)nc(N2CCCC2)n1,8,17,-13,2,-4,4
Cc1nc(C)c(-c2csc(Nc3ccc(F)cc3)n2)s1,-77,-69,31,-28,-152,-41
COc1ccc(CCNC(=O)CCCN2C(=O)c3ccccc3C2=O)cc1,15,2,-6,-2,2,7
O=C(O)c1ccccc1C=NN1CCCCCC1,·,·,·,-1,·,·
O=C(COC(=O)C1=COCCO1)NC1CCCCC1,2,-15,7,-20,-11,-8
CCCCOc1ccc(OC(=O)c2cccnc2)cc1,-37,9,35,31,26,-10
CC(C)CCCCCCCCCCCCC(=O)NCC(=O)NC1C(C)OC(Nc2ncnc3nc[nH]c23)C(O)C1O (stereo not drawn),·,·,·,70*,·,·
O=C(O)CC(=O)Nc1ccc(Oc2ccc(C(F)(F)F)cn2)c(Cl)c1,15,9,-5,1,65*,4
